# Test results published in PubChem BioAssay AID463173 (ICCB-Longwood Screening Facility, Harvard Medical School, 2010).
# Out of some 52,000 compounds screened, about 1,700 (3.3%) were called active. The entries come from a sample that favours actives as a whole. Values without a mark were called inactive. Rule as the data show it: active = survival mostly below about 52% (no sharp cut-off); inactive = mostly above about 56%.
# System: Wild type
# Assay: S. aureus survival, RN4220 and DeltatarO strains – OD600, teichoic acid synthesis inhibitors, primary screen (AID 463173)
# Settings: S. aureus RN4220 wild type/DeltatarO growth, OD600, 18 h, active compounds read low, screened at 18.75 µg/mL (by protocol)
row,SMILES,survival
1,COc1ccc(-c2nc(CN3CCC(C(=O)NCCCOC(C)C)CC3)c(C)o2)cc1OC,80%
2,Nc1ccc2nc(SCCOc3ccccc3)sc2c1,108%
3,COCCCN(Cc1ccco1)C(=O)c1cc2c(s1)-c1ccccc1OC2,12% (active)
4,COC(=O)c1ccc(CSc2nc3c([nH]c4ccccc43)c(=O)n2-c2ccc(Cl)cc2)o1,121%
5,CCCOCc1cc(CN2CCN(c3ccccc3OC)CC2)c(O)c2ncccc12,99%
6,CCc1nnc2c(N3CCN(c4cccc(C(F)(F)F)c4)CC3)nc3ccccc3n12,120%
7,Cc1cccc(NC(=O)c2c(NC(=O)c3ccco3)sc3c2CCC(C)C3)c1 (centres undefined),73%
8,Cc1ccc(NC(=O)C(=O)NCCc2sc(-c3ccc(Cl)cc3)nc2C)cc1C,126%
9,COc1ccc(CCNC(=O)c2cc(C)nc3c2c(C)nn3-c2ccccc2)cc1OC,76%
10,COCCn1c(C)cc(O)c(C(c2ccc(Cl)cc2)N2CCN(c3ccccc3)CC2)c1=O (centres undefined),65%
11,Cc1cccc(N2CCN(Cc3cc(=O)oc4cc(C)ccc34)CC2C)c1 (centres undefined),84%
12,CC(Oc1ccccc1)C(=O)Nc1c(C(=O)Nc2cccc(F)c2)oc2ccccc12 (centres undefined),57%
13,O=C(NCCc1ccc(Cl)cc1)c1ccc(CS(=O)(=O)Cc2ccccc2F)o1,-3% (active)
14,O=C(Nc1ccccc1)c1cn(-c2ccccc2)nc1-c1ccccc1,86%
15,Cc1ccc(C)c(CSc2nnc3[nH]c(=O)cc(-c4ccccc4)n23)c1,86%
16,COc1cccc(NC(=O)N(Cc2cn(C)c3ccccc23)C2CCCCCC2)c1,0% (active)
17,Cc1cc(C)c2c(-n3cccc3)c(C(=O)NCCc3ccc(Cl)cc3)sc2n1,118%
18,O=C(O)c1ccc(-c2nc3ccccc3[nH]2)cc1,106%
19,CN(C(=O)c1ccc2c(c1)N(Cc1cccc(Cl)c1)C(=O)c1ccccc1S2=O)C1CCCCC1 (centres undefined),95%
20,COc1ccc(-c2ccnc3c(-c4ccc(F)cc4)c(C)nn23)cc1OC,79%
21,CN(C)c1ccc(C(=O)Nc2c(C(=O)NC(C)(C)C)oc3ccccc23)cc1,65%
22,CC(=O)Nc1ccc(S(=O)(=O)N2CCC(c3ccncc3)CC2)cc1,-6% (active)
23,COc1ccc(NC(=O)Cn2c(=O)oc3cc(S(=O)(=O)N4CCCC4)ccc32)cc1OC,79%
24,CCOC(=O)C1CCN(c2cc(C)nc3c(-c4ccccc4OC)c(C)nn23)CC1,82%
